From PubChem BioAssay AID1159580 (chemical genetic matrix, 2015)
The campaign covered roughly 5,500 compounds. About 2,000 (36%) were called active. Another 18% or so got no clear call; they are omitted. Rule as the data show it: active = normalized growth mostly below about 0.91 (no sharp cut-off); inconclusive = no clear call, values can overlap the other calls; inactive = mostly above about 0.92. This is one part of the list.

Test: chemical genetic growth profiling, strain panel (AID 1159580);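 also: tested at 20 µM; growth read once vehicle control cultures reached saturation at 30 °C; 1 = growth at the plate median or of vehicle wells; lower values mean less growth of the strain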
Details: S. cerevisiae deletion strains, growth OD

Measured: normalized growth

O=C1[O][Bi][O]c2ccccc21
active: locus YDR195W, strain ref2 1.3 [resistant] | locus YFR010W, strain ubp6, stronger effect = lower value 1.11 [resistant] | locus YGL173C, strain kem1, stronger effect = lower value 0.416 | locus YGL240W, strain doc1, stronger effect = lower value 1.13 [resistant] | locus YHR027C, strain rpn1, stronger effect = lower value 0.904 | locus YJL095W, strain BCK1 (second series), stronger effect = lower value 0.914 | locus YJL164C, strain tpk1, stronger effect = lower value 0.732 | locus YMR058W, strain fet3, stronger effect = lower value 0.851 | locus YNL209W, strain ssb2, stronger effect = lower value 0.923 | locus YOR106W, strain vam3, stronger effect = lower value 0.861 | locus YOR270C, strain vph1, stronger effect = lower value 1.35 [resistant]
inactive: locus YAL021C, strain ccr4, stronger effect = lower value 1.06 | locus YAL026C, strain drs2, stronger effect = lower value 1.05 | locus YAL030W, strain snc1, stronger effect = lower value 0.972 | locus YBL061C, strain skt5, stronger effect = lower value 1.04 | locus YBR009C, strain hhf1, stronger effect = lower value 0.981 | locus YBR023C, strain chs3, stronger effect = lower value 1.05 | locus YBR171W, strain sec66, stronger effect = lower value 1.07 | locus YBR231C, strain swc5, stronger effect = lower value 1.02 | locus YBR279W, strain paf1, stronger effect = lower value 0.932 | locus YCL011C, strain gbp2, stronger effect = lower value 0.966 | locus YCL016C, strain dcc1, stronger effect = lower value 1.04 | locus YCL061C, strain MRC1, stronger effect = lower value 1.05 | locus YCL069W, strain vba3, stronger effect = lower value 1.06 | locus YCR088W, strain abp1, stronger effect = lower value 1.07 | locus YDL005C, strain med2, stronger effect = lower value 1.05 | locus YDL040C, strain nat1, stronger effect = lower value 1.03 | locus YDR001C, strain nth1, stronger effect = lower value 1.03 | locus YDR069C, strain doa4, stronger effect = lower value 0.944 | locus YDR137W, strain rgp1, stronger effect = lower value 1 | locus YDR159W, strain sac3, stronger effect = lower value 0.954 | locus YDR297W, strain sur2, stronger effect = lower value 0.94 | locus YDR334W, strain swr1, stronger effect = lower value 1.05 | locus YDR335W, strain msn5, stronger effect = lower value 1.04 | locus YDR392W, strain spt3, stronger effect = lower value 1.03 | locus YEL003W, strain gim4, stronger effect = lower value 1.03 | locus YEL037C, strain rad23, stronger effect = lower value 1.03 | locus YEL061C, strain CIN8 (second series), stronger effect = lower value 1.02 | locus YER015W, strain faa2, stronger effect = lower value 0.951 | locus YER016W, strain bim1, stronger effect = lower value 1.05 | locus YER111C, strain swi4, stronger effect = lower value 1.02 | locus YER155C, strain BEM2 (second series), stronger effect = lower value 0.997 | locus YGL167C, strain pmr1, stronger effect = lower value 1.03 | locus YGL227W, strain vid30, stronger effect = lower value 1.05 | locus YGL253W, strain hxk2, stronger effect = lower value 1.05 | locus YHR013C, strain ard1, stronger effect = lower value 1.02 | locus YHR030C, strain SLT2, stronger effect = lower value 0.996 | locus YHR079C, strain IRE1, stronger effect = lower value 0.985 | locus YHR142W, strain chs7, stronger effect = lower value 1.08 | locus YJL092W, strain hpr5, stronger effect = lower value 1.06 | locus YJL095W, strain BCK1, stronger effect = lower value 1.02 | locus YJL115W, strain asf1, stronger effect = lower value 1.03 | locus YJL129C, strain trk1, stronger effect = lower value 1.05 | locus YJL154C, strain vps35, stronger effect = lower value 1.04 | locus YJL166W, strain qcr8, stronger effect = lower value 0.937 | locus YJR066W, strain TOR1, stronger effect = lower value 0.925 | locus YKL160W, strain elf1, stronger effect = lower value 0.996 | locus YKR026C, strain gcn3, stronger effect = lower value 1.05 | locus YKR091W, strain srl3, stronger effect = lower value 1.04 | locus YLL001W, strain dnm1, stronger effect = lower value 1.04 | locus YLL026W, stronger effect = lower value 1.01 | locus YLL041C, strain sdh2, stronger effect = lower value 1.04 | locus YLR027C, strain aat2, stronger effect = lower value 1.04 | locus YLR113W, strain HOG1, stronger effect = lower value 1.06 | locus YLR221C, strain rsa3, stronger effect = lower value 1.02 | locus YLR258W, strain gsy2, stronger effect = lower value 1.02 | locus YLR262C, strain YPT6 (second series), stronger effect = lower value 1.06 | locus YLR320W, strain mms22, stronger effect = lower value 1.03 | locus YLR342W, strain FKS1, stronger effect = lower value 1.01 | locus YLR357W, strain rsc2, stronger effect = lower value 1 | locus YLR370C, strain arc18, stronger effect = lower value 1.06 | locus YLR384C, strain iki3, stronger effect = lower value 1.01 | locus YML120C, strain ndi1, stronger effect = lower value 1.03 | locus YMR125W, strain sto1, stronger effect = lower value 1.04 | locus YMR129W, stronger effect = lower value 0.96 | locus YMR205C, strain PFK2, stronger effect = lower value 0.985 | locus YMR231W, strain pep5, stronger effect = lower value 1.02 | locus YNL071W, strain lat1, stronger effect = lower value 1.03 | locus YNL183C, strain NPR1, stronger effect = lower value 0.936 | locus YNL248C, strain rpa49, stronger effect = lower value 1.07 | locus YNL322C, strain KRE1 (second series), stronger effect = lower value 1.05 | locus YNR049C, strain mso1, stronger effect = lower value 1.05 | locus YOR001W, strain rrp6, stronger effect = lower value 1.06 | locus YOR070C, strain gyp1, stronger effect = lower value 1.03 | locus YOR080W, strain dia2, stronger effect = lower value 1.05 | locus YOR083W, strain WHI5, stronger effect = lower value 1.03 | locus YOR231W, strain MKK1, stronger effect = lower value 1.02 | locus YOR265W, strain rbl2, stronger effect = lower value 1.04 | locus YOR290C, strain snf2, stronger effect = lower value 1.01 | locus YPL051W, strain arl3, stronger effect = lower value 0.945 | locus YPL078C, strain atp4, stronger effect = lower value 1.04 | locus YPL106C, strain sse1, stronger effect = lower value 1 | locus YPL240C, strain hsp82, stronger effect = lower value 1.02 | locus YPL256C, strain CLN2, stronger effect = lower value 1
